Source: PubChem BioAssay
SSB-PriA inh: K. pneumoniae PriA-SSBct interaction inhibition | hit rate 0.6% among 430,000 | AlphaScreen SSBct-PriA binding, biotinylated peptide | inhibition, % at 33 µM; in the data active = inhibition mostly above about 37%, no sharp cut-off; inactive = mostly below about 20%
BoNT-A LC inh2: BoNT A light chain protease inhibition. multiplex microsphere protease substrate cleavage, flow cytometry. hit rate 0.17% among 360,000. AID 588499. inhibition, % at 10 µM
Anthrax LF prot: anthrax lethal factor protease inhibition; P15917; inhibition, % at 10 µM; multiplex microsphere protease cleavage assay, LF; hit rate 0.12% among 360,000
MazEF act: activators of E. coli MazEF toxin-antitoxin RNase; P0AE70; FAM/BHQ RNA-DNA oligo cleavage fluorescence, 5 h; activation, % at 20 µM; hit rate 0.32% among 350,000; AID 504720; in the data active = activation above about 50%
Target sequence (P0AE70 whole entry, looked up): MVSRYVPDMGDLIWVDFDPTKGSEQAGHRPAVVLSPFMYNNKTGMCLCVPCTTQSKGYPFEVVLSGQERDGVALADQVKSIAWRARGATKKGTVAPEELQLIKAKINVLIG
Autofluor counter: flagged as autofluorescent in microsphere protease counterscreen; hit rate 3.1% among 360,000; compound autofluorescence counterscreen, microsphere flow cytometry; active compounds read high; fluorescence intensity (no concentration beside the values); in the data active = fluorescence intensity above about 16000; inconclusive = no clear call, values can overlap the other calls
BoNT F protease: blocks Botulinum neurotoxin F light chain protease | Multiplex microsphere protease cleavage assay, flow cytometry | inhibition, % at 10 µM | hit rate 0.22% among 360,000; in the data active = inhibition above about 35%, passing the limit was not always enough; inconclusive = no clear call, values can overlap the other calls
Hits are given with their value; i = inactive; ? = inconclusive; nt = no result shown. Compounds with a hit are over-represented: about 3.3% of the library has one in this group of screens. Rule as the data show it, unless noted: active = inhibition above about 30%; inconclusive = no clear call, values can overlap the other calls; inactive = below that.

SMILES	SSB-PriA inh	BoNT-A LC inh2	Anthrax LF prot	MazEF act	Autofluor counter	BoNT F protease
COc1ccc(C(=O)NN=Cc2coc3ccc(C)cc3c2=O)cc1	i	nt	nt	nt	nt	nt
Cc1cc([N+](=O)[O-])nn1Cc1c(F)c(F)c(F)c(F)c1F	i	i	i	i	18842	i
COc1ccccc1-c1ccc(N2CCN(C(=O)NCc3ccccc3)CC2)nn1	i	nt	nt	nt	nt	nt
O=C(Nc1nnc(-c2ccccc2F)s1)C1CCCO1 (configuration not stated)	i	i	i	i	i	i
CCc1c(C)nc(N)nc1N1N=C1SCC(=O)OC	i	i	i	i	i	i
Cc1ccc(C(=O)N/C(=C\c2ccc([N+](=O)[O-])cc2)C(=O)NCCc2ccccc2)cc1	i	i	i	i	25796	i
N#C/C(=C/c1ccc(-c2ccccc2[N+](=O)[O-])o1)C(N)=O	i	i	i	54.2	i	i
Cc1cc(C)c(C(=O)c2ccc(C(=O)NC(C)(C)C)cc2)c(C)c1	i	i	i	i	i	i
CSc1ccccc1NC(=O)c1ccccc1N(Cc1ccccc1)S(C)(=O)=O	i	i	i	i	19711	i
O=c1c(-c2ccccc2Cl)c(C(F)(F)F)oc2cc(OCc3ccccc3)ccc12	i	nt	nt	nt	nt	nt
COc1cc(OC)cc(C(=O)NC2CCN(Cc3nnnn3Cc3ccc(F)cc3)CC2)c1	i	i	i	i	i	i
CC1=CC2=NC(=O)/C(=C\c3ccc(-c4cccc(Cl)c4)o3)C(=N)N2O1	i	i	i	84	i	i
Cc1ccc2[nH]c(=O)c3cc(C(=O)NCCC(C)C)sc3c2c1	i	i	i	i	i	41.4
CCCCCCCSc1cc(OC)c(CCN(C)C)cc1OC	49	i	i	i	i	i
O=[N+]([O-])c1c(NCCO)cc(N2CCN(Cc3ccc4c(c3)OCO4)CC2)c2nonc12	i	i	i	i	i	i
C=CCN1C(=O)[C@]2(c3ccccc31)C1CCCC=C1C(C#N)=C(N)C2(C#N)C#N (some centres not stated)	i	?	i	i	20366	i
CCOC(=O)c1ccc(N2C(=O)CC(Sc3ncccn3)C2=O)cc1 (configuration not stated)	i	i	i	i	i	?
NC(N)=NN=C1c2ccccc2-c2ccccc21	i	i	49	i	i	82
CN(Cc1nc(-c2ccncc2)no1)S(=O)(=O)c1ccc(Cl)cc1	i	i	i	i	21129	i
CN(Cc1ccccc1)S(=O)(=O)c1cccc2cccnc12	i	i	i	i	24517	i
COc1ccc(N=NC2C(=O)N(c3ccccc3)N=C2C)cc1 (configuration not stated)	43	i	i	i	i	i
C=CCN1C(=O)C2(c3ccccc31)C1CCCC=C1C(C#N)=C(N)C2(C#N)C#N (configuration not stated)	i	i	i	i	i	i
O=C(CCNC(=O)c1ccc(Br)o1)NC1CCCC1	i	?	i	i	16174	i
O=C(NN=Cc1ccco1)c1cnccn1	i	nt	nt	nt	nt	nt
Cc1ccc(C)c(S(=O)(=O)NCc2cccnc2)c1	i	i	i	i	21139	i
SMILES	SSB-PriA inh	BoNT-A LC inh2	Anthrax LF prot	MazEF act	Autofluor counter	BoNT F protease
N#Cc1nc(COc2ccc(Br)cc2)oc1N1CCCCC1	104	nt	nt	nt	nt	nt
CC(=O)Nc1ccc(Br)cc1C(NCC(=O)O)c1ccccc1 (configuration not stated)	i	nt	nt	nt	nt	nt
CC(=O)Cc1nsc(NC(=O)c2ccc(-c3cc(Cl)ccc3Cl)o2)n1	i	i	i	i	i	i
CCc1ccc(Nc2n[n+](-c3ccccc3)c(-c3c(Cl)cccc3Cl)s2)cc1	66	i	i	i	i	i
Brc1ccc(-c2cn3c(n2)CCc2ccc4cccnc4c2-3)cc1	53	i	i	i	i	i
Cc1cccc(NC(=O)Nc2ccc(CN3CCN(c4ccccn4)CC3)cc2)c1	41	nt	nt	nt	nt	nt
Cc1cccc2c1OCC/C2=N\NC(=O)COc1ccccc1Cl	nt	i	i	i	22273	i
CCOc1cc(N2CCN(C(=O)Cc3ccc(Cl)cc3)CC2)nc(C)n1	i	nt	nt	nt	nt	nt
CCn1c(SCC(=O)Nc2ccc(C)cc2)nnc1-c1ccc(O)cc1	i	i	i	i	17034	i
Cc1ccc2cc(C(c3nnnn3C3CCCC3)N3CCN(c4ccc(F)cc4)CC3)c(=O)[nH]c2c1 (configuration not stated)	i	i	i	i	22513	i
CCOC(=O)c1sc(NC(=O)CN(CC(C)C)CC(C)C)c(C(=O)OCC)c1C	i	i	i	i	22136	i
O=C(CSc1ccc(F)cc1)NC[C@H](O)Cn1ccccc1=O	i	nt	nt	nt	nt	nt
Cc1ccccc1-n1c(-c2ccncc2)n[nH]c1=S	i	i	i	i	i	i
O=C(O)CSc1ncnc2nc[nH]c12	i	i	i	i	20292	i
CCN/N=C(\Cc1nc2ccccc2[nH]1)c1ccccc1	nt	i	i	i	i	i
CSc1snnc1-c1ccccc1	i	i	i	i	i	i
O=C1NCCOc2ccc(NC(=O)C3CCCCC3)cc21	i	nt	nt	nt	nt	nt
CCC(=O)N1N=C(c2ccc(NS(C)(=O)=O)cc2)CC1c1ccc(C)cc1 (configuration not stated)	i	?	i	i	19251	i
CN(CC(=O)Nc1ccc(F)cc1)C(=O)COC(=O)CNC(=O)c1sc2ccccc2c1Cl	i	i	i	70	?	?
COc1ccc(NC(=O)CSCC(=O)NCc2ccco2)cc1	i	i	i	i	i	i
Cc1ccc(-c2[nH]nc3c2C(c2ccc(OC(=O)N4CCOCC4)cc2)C(C#N)=C(N)O3)cc1 (configuration not stated)	i	?	i	i	16622	i
O=C1CC(NNC(=O)c2ccccc2)C(=O)N1 (configuration not stated)	i	i	i	i	i	i
CCCOCc1ccc(O)c2ncccc12	53.5	i	i	i	i	i
c1ccc(Cn2c(-c3cncs3)nc3ccccc32)cc1	i	i	i	i	20700	i
NCC(c1ccsc1)N1CCCC1 (configuration not stated)	i	nt	nt	nt	nt	nt
SMILES	SSB-PriA inh	BoNT-A LC inh2	Anthrax LF prot	MazEF act	Autofluor counter	BoNT F protease
OC(CSc1c(Cl)cccc1Cl)CN1CCN(c2ccccc2F)CC1 (configuration not stated)	i	i	i	i	20273	i
CCOCCCNC(=O)c1cc2sc(Cl)cc2n1CC	i	?	i	i	18115	i
O=C(CSc1cccc2cccnc12)N1CCCCCC1	102	nt	nt	nt	nt	nt
CO[C@@H](CNC(=O)C(=O)Nc1cccnc1)c1ccc(Cl)s1	i	nt	nt	nt	nt	nt
Cc1ccc(Nc2c([N+](=O)[O-])c(=O)n(C)c3ccccc23)cc1C	i	i	i	i	21534	i
CC1CCCCN1C(=O)CSc1nnc(-c2cccnc2)n1C1CCCCC1 (configuration not stated)	i	i	i	i	i	i
Cc1ccc(C(C)C)c(OC(=O)NC2(C(F)(F)F)Oc3ccc(Cl)cc3O2)c1 (configuration not stated)	i	nt	nt	nt	nt	nt
